# Experimental data published in PubChem BioAssay (Tox21).
# Several values for one entry are separate records, joined by “and”; a condition that tells them apart may be missing. Equal values may be shown once. Records with an inconclusive call do not appear. Where a call stands in place of a potency, no number is given. A structure can be active in one record and inactive in another. Activity calls are given as the source filed them. Unless noted, calls come from the whole dose curve; as a rule, active = well fitted curve in the direction sought with a large enough effect in the repeat runs; inconclusive = weak or mixed curves; inactive = no such curve, though single readings can be large; an effect the other way counts as inactive or inconclusive.
# Tests used:
# [1] = molecular target: Aryl hydrocarbon receptor (Homo sapiens) (UniProt P35869); assay: qHTS assay to identify small molecule that activate the aryl hydrocarbon receptor (AhR) signaling pathway (AID 743085); note: nearly all actives have a fitted effect of over 15% in size; note: potency is the fitted concentration of half-maximal effect;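 for activation: HG2L7.5c1 human HepG2 liver cells with stably integrated DRE-driven firefly reporter; series mostly up to about 70 µM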
# Sequence of Aryl hydrocarbon receptor (Homo sapiens) (P35869 whole entry, looked up): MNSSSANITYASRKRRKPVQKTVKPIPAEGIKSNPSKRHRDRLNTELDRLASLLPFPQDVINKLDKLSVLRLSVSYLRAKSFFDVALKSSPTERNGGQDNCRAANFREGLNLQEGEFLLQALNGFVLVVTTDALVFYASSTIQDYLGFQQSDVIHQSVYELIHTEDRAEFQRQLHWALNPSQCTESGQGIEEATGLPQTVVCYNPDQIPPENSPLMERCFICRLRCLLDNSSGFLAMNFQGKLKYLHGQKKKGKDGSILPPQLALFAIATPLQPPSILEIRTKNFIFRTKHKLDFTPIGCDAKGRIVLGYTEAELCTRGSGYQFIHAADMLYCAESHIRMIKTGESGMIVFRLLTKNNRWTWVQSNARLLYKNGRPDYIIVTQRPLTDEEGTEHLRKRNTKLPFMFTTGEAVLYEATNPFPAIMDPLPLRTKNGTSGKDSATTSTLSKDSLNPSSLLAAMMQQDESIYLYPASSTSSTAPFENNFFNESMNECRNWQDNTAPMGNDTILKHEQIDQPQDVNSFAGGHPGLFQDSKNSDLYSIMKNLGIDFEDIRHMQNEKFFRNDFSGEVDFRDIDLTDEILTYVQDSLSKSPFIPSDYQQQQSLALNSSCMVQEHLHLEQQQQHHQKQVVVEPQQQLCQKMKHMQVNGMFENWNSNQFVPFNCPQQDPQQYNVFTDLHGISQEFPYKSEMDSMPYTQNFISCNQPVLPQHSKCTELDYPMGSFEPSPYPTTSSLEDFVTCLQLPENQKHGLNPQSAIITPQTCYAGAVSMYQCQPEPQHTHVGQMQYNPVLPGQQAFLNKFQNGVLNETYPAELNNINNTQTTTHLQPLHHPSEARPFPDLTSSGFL
# Method in brief: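 AhR agonist activity is inferred from enhanced light output of a DRE-controlled firefly luciferase reporter in HepG2 cells, measured with ONE-Glo following 24 h treatment at 37C.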
# [2] = qHTS assay to identify small molecule that activate the aryl hydrocarbon receptor (AhR) signaling pathway - cell viability counter screen (AID 743086); note: nearly all actives have a fitted effect of over 45% in size; note: potency is the fitted concentration of half-maximal effect
# Method in brief: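 HepG2-AhR-luc (HG2L7.5c1) cells, 4000/well, were preincubated 5 h at 37C, exposed to compound in qHTS format for 24 hr at 37C, then given CellTiter-Fluor for 30 min; viability was read as fluorescence in the reporter wells.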
# [3] = molecular target: Peroxisome proliferator-activated receptor gamma (Homo sapiens) (UniProt P37231); assay: qHTS assay to identify small molecule agonists of the peroxisome proliferator-activated receptor gamma (PPARg) signaling pathway (AID 743094; active = well fitted activation curve with a large enough effect in the signal ratio in the repeat runs, not every such curve was filed as active; the % refers to the signal ratio)
# Sequence of Peroxisome proliferator-activated receptor gamma (Homo sapiens) (P37231 whole entry, looked up): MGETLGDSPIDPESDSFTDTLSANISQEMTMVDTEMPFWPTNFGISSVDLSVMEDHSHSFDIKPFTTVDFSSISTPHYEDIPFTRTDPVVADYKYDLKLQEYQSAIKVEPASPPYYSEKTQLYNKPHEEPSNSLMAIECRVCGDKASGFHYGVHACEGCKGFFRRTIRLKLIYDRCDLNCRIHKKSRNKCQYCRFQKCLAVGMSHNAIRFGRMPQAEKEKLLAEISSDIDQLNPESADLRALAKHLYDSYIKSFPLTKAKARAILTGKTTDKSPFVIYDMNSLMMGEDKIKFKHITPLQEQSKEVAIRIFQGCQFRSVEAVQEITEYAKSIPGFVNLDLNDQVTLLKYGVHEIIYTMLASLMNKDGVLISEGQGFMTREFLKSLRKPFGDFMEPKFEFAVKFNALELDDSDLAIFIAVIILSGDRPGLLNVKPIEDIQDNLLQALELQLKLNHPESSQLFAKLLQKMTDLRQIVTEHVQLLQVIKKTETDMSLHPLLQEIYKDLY
# Method in brief: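 Compounds dissolved in DMSO were added to PPARg UAS-bla HEK293H cells for 17 h at 37C, and reporter expression was quantified by fluorescence intensity after 1 h with LiveBLAzer B/G FRET substrate.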
# [4] = molecular target: Peroxisome proliferator-activated receptor gamma (Homo sapiens) (UniProt P37231); assay: qHTS assay to identify small molecule antagonists of the peroxisome proliferator-activated receptor gamma (PPARg) signaling pathway (AID 743191; calls by dose curve; note: nearly all actives have a fitted effect of over 30% in size; note: potency is the fitted concentration of half-maximal effect)
# Method in brief: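 GeneBLAzer PPARg UAS-bla HEK293H cells carrying a UAS-driven beta-lactamase reporter were plated at 3000 cells/well, preincubated 5 h at 37C, then given compound for 17 h at 37C; LiveBLAzer B/G FRET substrate was read after 1 h at room temperature.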
# [5] = qHTS assay for small molecule agonists of the antioxidant response element (ARE) signaling pathway (AID 743202; active = well fitted activation curve with a large enough effect in the signal ratio in the repeat runs, not every such curve was filed as active; the % refers to the signal ratio; note: potency is the fitted concentration of half-maximal effect)
# Method in brief: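 Compounds delivered in DMSO to ARE-bla HepG2 cells (2,000 cells/well, pre-incubated 5 h) and left 16 h at 37 C. LiveBLAzer B/G FRET substrate then added for 2 h at RT before fluorescence reading.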
# [6] = qHTS assay for small molecule agonists of the antioxidant response element (ARE) signaling pathway - cell viability counter screen (AID 743203; calls by dose curve; note: nearly all actives have a fitted effect of over 55% in size; note: potency is the fitted concentration of half-maximal effect)
# Method in brief: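 Following 16 hrs of compound treatment at 37C, HepG2 cells with an ARE-controlled beta-lactamase gene were lysed with CellTiter-Glo. Luminescence was read after 30 min at room temperature.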
# [7] = qHTS assay for small molecule activators of the heat shock response signaling pathway - cell viability counter screen (AID 743209); note: nearly all actives have a fitted effect of over 50% in size
# Method in brief: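 Readout: CellTiter-Glo luminescence, 30 min at room temperature. System: HSE-bla HeLa cells, 1500/well, plated overnight. Treatment: compounds in DMSO, 5 h at 37 C.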
# [8] = qHTS assay for small molecule activators of the heat shock response signaling pathway (AID 743210; active = well fitted activation curve with a large enough effect in the signal ratio in the repeat runs, with a control signal flat, not every such curve was filed as active; the % refers to the signal ratio;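 note: HeLa cells with beta-lactamase reporter driven by heat shock elements; series mostly up to about 63 µM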)
# Method in brief: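 Reporter gene assay: HeLa cells stably bearing an HSE-bla construct, compound treatment 5 h at 37 C, LiveBLAzer substrate 2.5 h at RT, fluorescence intensity.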
# [9] = qHTS assay to identify small molecule agonists of the peroxisome proliferator-activated receptor delta (PPARd) signaling pathway - cell viability counter screen (AID 743211); note: nearly all actives have a fitted effect of over 55% in size; note: potency is the fitted concentration of half-maximal effect
# Method in brief: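 qHTS cell viability: PPARd-bla HEK293H; 17 h cpd, 37C; CellTiter-Glo, luminescence at 30 min RT.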
# [10] = qHTS assay to identify small molecule antagonists of the peroxisome proliferator-activated receptor gamma (PPARg) signaling pathway - cell viability counter screen (AID 743194); conditions: Potency: co-treated with 50 nM rosiglitazone; note: nearly all actives have a fitted effect of over 55% in size; note: potency is the fitted concentration of half-maximal effect
# Method in brief: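 PPARg-UAS-bla HEK293H cells were plated, rested 5 h at 37 C, then treated with compounds plus rosiglitazone (50 nM final) for 17 h at 37 C; viability was then read by CellTiter-Glo luminescence after 30 min at room temperature.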
Compound,Potency [1],Potency [2],outcome [3],Potency [4],Potency [5],Potency [6],Potency [7],Potency [8],Potency [9],Potency [10]
COP(=O)(OC)O/C(C)=C/C(=O)N(C)C,inactive,inactive,inactive,inactive,inactive,inactive,inactive,inactive,inactive,–
CCCCCCCCSC(=O)Oc1cc(Cl)nnc1-c1ccccc1,inactive,inactive,inactive,43.6 µM (active),inactive,inactive,–,–,inactive,inactive
CCCN1CCC[C@@H]2Cc3nc(N)ncc3C[C@H]21,21.1 µM (active),inactive,inactive,inactive,–,inactive,–,inactive,inactive,inactive
CC1=C2[C@H]3OC(=O)[C@@H](C)[C@@H]3CC[C@@]2(C)C=CC1=O,inactive,inactive,inactive,inactive,–,inactive,–,inactive,inactive,inactive
CCN[C@@H](C)Cc1ccccc1,inactive,inactive,inactive,inactive,–,inactive,inactive,inactive,inactive,–
Clc1ccc(C(Cl)(Cl)Cl)cn1,48.6 µM (active),inactive,inactive,inactive,inactive,–,inactive,inactive,inactive,inactive
CCC(=O)c1ccc(Cl)cc1,inactive,inactive,inactive,inactive,inactive,inactive,–,inactive,inactive,inactive
N#CN,inactive,inactive,inactive,inactive,inactive,inactive,–,inactive,inactive,inactive
C[C@H](N)C(=O)c1ccccc1,inactive,inactive,inactive,inactive,–,inactive,inactive,inactive,inactive,inactive
CN=CNc1ccc(C)cc1C,inactive,inactive,inactive,inactive,–,inactive,inactive,inactive,inactive,inactive
N=C(N)[Se],inactive,inactive,inactive,inactive,inactive,inactive,–,inactive,inactive,inactive
CC(O)CCl (stereo unspecified),inactive,inactive,inactive,inactive,–,inactive,inactive,inactive,inactive,inactive
CCC1(c2cccc(O)c2)CCCCN(C)C1 (stereo unspecified),inactive,inactive,inactive,inactive,inactive,inactive,–,inactive,inactive,inactive
CCCN1CCC[C@@H]2Cc3[nH]ncc3C[C@H]21,9.44 µM (active),inactive,inactive,–,inactive,inactive,inactive,inactive,inactive,inactive
ClCC1CO1 (stereo unspecified),inactive,inactive,inactive,inactive,inactive,inactive,–,inactive,inactive,inactive
CCOP(=O)(CN(CCO)CCO)OCC,inactive,inactive,inactive,inactive,–,inactive,inactive,inactive,inactive,inactive
CCSC(=O)Cl,inactive,inactive,inactive,–,–,inactive,inactive,–,inactive,inactive
O=c1[nH]c2ccccc2o1,inactive,inactive,inactive,–,inactive,inactive,inactive,inactive,inactive,inactive
CC(C)[N+](C)(CCC(C(N)=O)(c1ccccc1)c1ccccc1)C(C)C,inactive,inactive,inactive,–,–,inactive,–,–,inactive,inactive
CC(C)[C@]12CC(=O)[C@H](C)[C@H]1C2,inactive,inactive,inactive,–,inactive,inactive,–,inactive,inactive,inactive
C=C(Cl)CSC(=S)N(CC)CC,inactive,inactive,inactive,–,–,inactive,–,–,inactive,inactive
O=C(NC(=O)c1c(F)cccc1F)Nc1cc(Cl)c(F)c(Cl)c1F,inactive,inactive,inactive,–,–,inactive,inactive,inactive,inactive,inactive
C=CC(=O)OCCN(C)C,inactive,inactive,inactive,–,inactive,inactive,inactive,inactive,inactive,inactive
C=CC=O,inactive,inactive,inactive,–,–,inactive,–,inactive,inactive,inactive
ClCOCCl,inactive,inactive,inactive,–,inactive,inactive,–,–,inactive,inactive
O=C(O)C(Cl)Br (stereo unspecified),inactive,inactive,inactive,–,4.91 µM (active),inactive,–,inactive,inactive,inactive
Nc1c(Cl)c(F)nc(OCC(=O)O)c1Cl,inactive,inactive,inactive,–,inactive,inactive,–,inactive,inactive,inactive
CCc1cc(OC)c(C[C@H](C)N)cc1OC,inactive,63.7 µM (active),inactive,–,–,inactive,inactive,inactive,inactive,inactive
O=C1C2CC=CCC2C(=O)N1SC(Cl)(Cl)Cl (stereo unspecified),inactive,inactive and 42.6 µM (active),inactive,–,–,inactive and 23.9 µM (active),inactive,–,inactive and 10.8 µM (active),3.83 µM (active)
CC(C)(C1CCC(O)CC1)C1CCC(O)CC1 (stereo unspecified),inactive,inactive,inactive,–,inactive,inactive,inactive,–,inactive,inactive
